Source: PubChem BioAssay (NCI)
About 79,000 compounds went through this panel and 15% of them were active in at least one assay; those are over-represented in the sample as a whole. Calls of active or inactive are those of the source. No stated cut-off is given here; in the data, active means growth inhibition above about 70%; inactive means the rest.

How the values were obtained:
[1] = NCI Yeast Anticancer Drug Screen. Data for the mec2-1 strain (AID 157); settings: S. cerevisiae mec2-1 strain, hits give high values
How it was run: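 Readout is yeast growth inhibition, normalised to vehicle-treated controls, in the mec2-1 strain exposed to compound.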

[2] = NCI Yeast Anticancer Drug Screen. Data for the rad14 strain (AID 159);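 further: 0% = growth of vehicle-treated control cultures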; settings: S. cerevisiae rad14 strain growth inhibition, hits give high values
How it was run: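 Inhibition of growth is reported for a repair-deficient yeast mutant following compound treatment, calculated relative to cultures that received vehicle.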

[3] = NCI Yeast Anticancer Drug Screen. Data for the sgs1 mgt1 strain (AID 161);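 further: 0% = growth of cultures given vehicle only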; settings: S. cerevisiae sgs1 mgt1 strain, hits give high values
How it was run: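 Yeast cells carrying a defined DNA-repair defect were exposed to test compounds. Growth inhibition was measured relative to vehicle-treated controls.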

[4] = NCI Yeast Anticancer Drug Screen. Data for the CLN2oe strain (AID 163);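 further: 0% = growth of vehicle-only control cultures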; settings: S. cerevisiae CLN2oe strain, hits give high values
How it was run: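 Values reflect how much compound exposure reduced yeast growth, referenced to vehicle-exposed cells. Assay organism is a strain with a defined genetic change affecting cell-cycle control.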

[5] = NCI Yeast Anticancer Drug Screen. Data for the cln2 rad14 strain (AID 165);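 further: 0% = growth equal to vehicle treated cultures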; settings: S. cerevisiae cln2 rad14 strain, hits give high values
How it was run: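 Relative to vehicle controls, growth inhibition of compound-treated cln2 rad14 yeast was recorded.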

[6] = NCI Yeast Anticancer Drug Screen. Data for the bub3 strain (AID 167); settings: S. cerevisiae bub3 mutant strain, hits give high values
How it was run: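 Mutant yeast screening strain plus compound; vehicle-treated cultures serve as the 0% inhibition reference.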

[7] = NCI Yeast Anticancer Drug Screen. Data for the mlh1 strain (AID 171);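 further: 0% = growth of vehicle-treated control cultures of the same strain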; settings: S. cerevisiae mlh1 strain growth inhibition, hits give high values
How it was run: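 Steps: expose the defined-mutant yeast strain to compound; expose a parallel culture to vehicle; measure growth; express compound effect as inhibition relative to the vehicle culture.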

[8] = NCI Yeast Anticancer Drug Screen. Data for the sgs1 strain (AID 173);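 further: 0% = growth of vehicle-only control cultures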; settings: S. cerevisiae sgs1 mutant, hits give high values
How it was run: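 Treat defined-mutant yeast with compound; measure growth; calculate inhibition relative to vehicle-treated cells.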

[9] = NCI Yeast Anticancer Drug Screen. Data for the mlh1 rad18 strain (AID 175); settings: S. cerevisiae mlh1 rad18 strain growth inhibition, hits give high values
How it was run: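 Test agents were incubated with a yeast strain of defined genotype (DNA damage repair defect). Inhibition of growth was derived by comparison with vehicle-exposed cultures.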

[10] = NCI Yeast Anticancer Drug Screen. Data for the rad18 strain (AID 177); settings: S. cerevisiae rad18 mutant growth inhibition, hits give high values
How it was run: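 A genetically defined yeast mutant impaired in DNA damage repair was treated with test compounds, then its growth was measured against cultures receiving vehicle alone.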

[11] = NCI Yeast Anticancer Drug Screen. Data for the rad52 strain (AID 147);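 further: 0% = growth of vehicle-treated control cultures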; settings: S. cerevisiae rad52 mutant growth inhibition, hits give high values
How it was run: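 Screen used a yeast mutant impaired in DNA repair. After compound exposure, growth was measured. Values reflect inhibition compared with vehicle-treated cells.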

[12] = NCI Yeast Anticancer Drug Screen. Data for the wt1 strain (AID 149);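 further: 0% = growth of vehicle-treated wt1 cultures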; settings: S. cerevisiae wt1 strain (SPY 50644) growth inhibition, hits give high values
How it was run: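 Each compound is tested on wt1 yeast and the loss of growth versus vehicle gives the inhibition value.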

[13] = NCI Yeast Anticancer Drug Screen. Data for the rad50EPP+ strain (AID 151);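 further: 0% = growth of vehicle-treated control cultures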; settings: S. cerevisiae rad50 mutant strain, hits give high values
How it was run: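 Exposing the rad50EPP+ strain to each compound, growth was compared with vehicle-only cultures to give inhibition.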

[14] = NCI Yeast Anticancer Drug Screen. Data for the mgt1 strain (AID 153); settings: S. cerevisiae mgt1 mutant growth inhibition, hits give high values
How it was run: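 Genetically defined yeast (mgt1) treated with compound; inhibition of growth expressed against vehicle-treated controls.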

[15] = NCI Yeast Anticancer Drug Screen. Data for the rad50 strain (AID 155);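 further: 0% = growth of vehicle-only cultures of the same strain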; settings: S. cerevisiae rad50 strain growth inhibition, hits give high values
How it was run: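 Vehicle-treated cultures provide the reference for the growth inhibition reported for compound-exposed, repair-deficient yeast.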

[16] = NCI Yeast Anticancer Drug Screen. Data for the wt2 strain (AID 169); settings: S. cerevisiae wt2 strain growth inhibition, hits give high values
How it was run: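 Values express reduction in yeast growth under compound treatment, referenced to vehicle-treated cells.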

[17] = at 5.0 µM (retest, dose inferred, filed as 0.5)
[18] = at 50.0 µM (retest, dose inferred, filed as 5.0)

Measured: growth inhibition

Cc1cc(N=Nc2ccc(S(=O)(=O)[O-])cc2)cc(C(=O)[O-])c1[O-].NC1CCCCC1N.[Na+].[Pt+4]
inactive: [1]; [17] 32% | [2]; at 1.2 µM -4% | [2]; at 3.7 µM 52% | [3]; [17] 68% | [4]; at 1.2 µM 5% | [4]; at 3.7 µM 21% | [5]; [17] 49% | [6]; at 1.2 µM -21% | [6]; at 3.7 µM 40% | [6]; [17] 50% | [7]; at 1.2 µM 7% | [7]; at 3.7 µM 66% | [8]; at 1.2 µM 21% | [8]; at 3.7 µM 63% | [9]; [17] 33% | [10]; at 1.2 µM -26% | [10]; at 3.7 µM 42%
active: [1]; at 11.0 µM 99% | [1]; at 33.0 µM 99% | [1]; [18] 99% | [1]; at 50.0 µM 91.2% | [1]; at 100.0 µM 98% | [2]; at 11.0 µM 98% | [2]; at 33.0 µM 98% | [2]; at 100.0 µM 98% | [3]; [18] 99% | [3]; at 50.0 µM 92% | [4]; at 11.0 µM 95% | [4]; at 33.0 µM 99% | [4]; at 100.0 µM 98% | [5]; [18] 97% | [5]; at 50.0 µM 92% | [6]; at 11.0 µM 99% | [6]; at 33.0 µM 98% | [6]; [18] 98% | [6]; at 50.0 µM 90.2% | [6]; at 100.0 µM 98% | [7]; at 11.0 µM 99% | [7]; at 33.0 µM 99% | [7]; at 100.0 µM 98% | [8]; at 11.0 µM 99% | [8]; at 33.0 µM 99% | [8]; at 100.0 µM 99% | [9]; [18] 98% | [9]; at 50.0 µM 85.8% | [10]; at 11.0 µM 97% | [10]; at 33.0 µM 98% | [10]; at 100.0 µM 98%

S=C(N/N=C(/c1ccccc1)c1ccccn1)N1CCCCCC1
active: [15]; [18] 96% | [15]; at 50.0 µM 76.7% | [1]; [18] 97% | [1]; at 50.0 µM 80.5% | [3]; [17] 75% | [3]; [18] 96% | [3]; at 50.0 µM 85.4% | [5]; [18] 96% | [5]; at 50.0 µM 82.5% | [6]; [17] 95% | [6]; [18] 97% | [6]; at 50.0 µM 87.8% | [9]; [17] 93% | [9]; [18] 97% | [9]; at 50.0 µM 86.2%
inactive: [11]; at 1.2 µM 42% | [11]; at 3.7 µM 52% | [11]; at 11.0 µM 57% | [11]; at 33.0 µM 57% | [11]; at 100.0 µM 41% | [12]; at 1.2 µM -3% | [12]; at 3.7 µM 3% | [12]; at 11.0 µM 4% | [12]; at 33.0 µM 2% | [12]; at 100.0 µM -2% | [13]; at 1.2 µM 5% | [13]; at 3.7 µM 7% | [13]; at 11.0 µM 8% | [13]; at 33.0 µM 3% | [13]; at 100.0 µM 6% | [14]; at 1.2 µM -5% | [14]; at 3.7 µM -7% | [14]; at 11.0 µM 16% | [14]; at 33.0 µM -18% | [14]; at 100.0 µM -6% | [15]; at 1.2 µM 0% | [15]; at 3.7 µM 6% | [15]; [17] 5% | [15]; at 11.0 µM -20% | [15]; at 33.0 µM 4% | [15]; at 100.0 µM 8% | [1]; at 1.2 µM 1% | [1]; at 3.7 µM 0% | [1]; [17] 24% | [1]; at 11.0 µM 4% | [1]; at 33.0 µM 1% | [1]; at 100.0 µM 4% | [2]; at 1.2 µM -5% | [2]; at 3.7 µM -4% | [2]; at 11.0 µM -4% | [2]; at 33.0 µM -5% | [2]; at 100.0 µM -1% | [4]; at 1.2 µM 5% | [4]; at 3.7 µM 0% | [4]; at 11.0 µM 4% | [4]; at 33.0 µM -4% | [4]; at 100.0 µM 7% | [5]; [17] 18% | [6]; at 1.2 µM 4% | [6]; at 3.7 µM 16% | [6]; at 11.0 µM 22% | [6]; at 33.0 µM 13% | [6]; at 100.0 µM 2% | [16]; at 1.2 µM 5% | [16]; at 3.7 µM 7% | [16]; at 11.0 µM 12% | [16]; at 33.0 µM 10% | [16]; at 100.0 µM 5% | [7]; at 1.2 µM -3% | [7]; at 3.7 µM -2% | [7]; at 11.0 µM 4% | [7]; at 33.0 µM 1% | [7]; at 100.0 µM -1% | [10]; at 1.2 µM 8% | [10]; at 3.7 µM 20% | [10]; at 11.0 µM 20% | [10]; at 33.0 µM 6% | [10]; at 100.0 µM 19%
